Assay results published in PubChem BioAssay.
Where “and” joins values, the source holds several entries; their conditions need not be identical. Identical values can stand only once. Inconclusive results are not listed. Calls of active or inactive are those of the source.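 How the source made its calls, unless noted: active means normalized viability below 100% at a tested concentration; inactive means the rest.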

Key:
[1] = drug combination growth inhibition, ovarian cancer – cell-based, oncology-focused library, rucaparib conditional, profiling panel (AID 1508598); conditions: patient-derived ovarian cancer cells, CellTiter-Glo viability, 144 h, stronger effect = lower value
[2] = viability loss in pontine glioma line – cell-based, SU-DIPG-XVII, MIPE5.0, CellTiter-Glo, qHTS, dose response (AID 1347060; cut-off not given, nearly all actives have AC50 up to about 26 µM;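 on AC50: cells exposed to compound for 48 hours before viability readout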); conditions: CellTiter-Glo ATP luminescence
[3] = viability loss in pontine glioma line – cell-based, JHH-DIPG-1, MIPE4.0, CellTiter-Glo, qHTS, dose response (AID 1347062; cut-off not given, nearly all actives have AC50 up to about 27 µM;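 on AC50: cells exposed to compound for two days before readout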); conditions: JHH-DIPG-1 viability, CellTiter-Glo ATP luminescence
[4] = viability loss in pontine glioma line – cell-based, SU-DIPG-IV, MIPE4.0, CellTiter-Glo, qHTS, dose response (AID 1347063; cut-off not given, nearly all actives have AC50 up to about 30 µM;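 further: compound exposure lasted 48 hours before the viability readout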); conditions: CellTiter-Glo ATP luminescence
[5] = viability loss in pontine glioma line – cell-based, SU-DIPG-XIII, MIPE5.0, CellTiter-Glo, qHTS, dose response (AID 1347064; cut-off not given, nearly all actives have AC50 up to about 23 µM;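 on AC50: cells exposed to compound for 48 hours before the viability read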); conditions: CellTiter-Glo ATP luminescence
[6] = growth inhibition of DIPG cells – cell-based, MIPE4.0 library, CellTiter-Glo luminescence, qHTS (AID 1347066; cut-off not given, nearly all actives have AC50 up to about 30 µM;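 further: cells exposed to compound for 48 hours before readout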); conditions: SU-DIPG-VI viability, CellTiter-Glo ATP luminescence
[7] = JHH-DIPG-1 glioma cell viability, MIPE5.0 library, CellTiter-Glo luminescence, qHTS (AID 1347067; cut-off not given, nearly all actives have AC50 up to about 26 µM;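 further: cells exposed to compound for 48 hours before readout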); conditions: JHH-DIPG-1 glioma viability, CellTiter-Glo ATP luminescence
[8] = growth inhibition of DIPG cells – cell-based, MIPE5.0 library, qHTS (AID 1347068; cut-off not given, nearly all actives have IC50 up to about 30 µM;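 on IC50: cells exposed to compound for 48 hours before viability readout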); conditions: SU-DIPG-XXV viability
[9] = viability loss in pontine glioma line – cell-based, SU-DIPG-XXV, MIPE5.0, CellTiter-Glo, qHTS, dose response (AID 1347065; cut-off not given, nearly all actives have AC50 up to about 26 µM;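 further: cells exposed to compound for 48 hours before ATP readout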); conditions: CellTiter-Glo ATP luminescence
[10] = viability loss with induced miR-34 in A549 – imaging, A549 dox-inducible miR-34, nuclei and caspase counts, primary screen (AID 1347080;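 active means compounds whose cell count with miR-34 switched on is under 0.7 times the count with it off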); conditions: A549 miR-34 inducible, Hoechst nuclei count, 48 h
[11] = MELAS cybrid and Rieske KO viability enhancers – cell-based, MELAS cybrids, Rieske KO mouse fibroblasts, CellTiter-Glo, primary screen (AID 1508586;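 active means mean z-score across replicates of 1.96 or higher in either the MELAS or the Rieske mutant cell line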;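 further: z relative to plate mean and SD of compound and empty wells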); conditions: low glucose
[12] = P. berghei load reduction in hepatocytes – cell-based, HepG2, luciferase luminescence, HepG2 viability, primary screen (AID 624349; in the data active means parasite load remaining mostly below about 12%, no sharp cut-off; inactive means mostly above about 10%;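 further: 100% = mean of DMSO negative control wells on the same plate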); conditions: P. berghei liver stage in HepG2, luciferase luminescence, concentration not given here; parasite load remaining: stronger effect = lower value; viability: measured here: HepG2 viability without parasites
[13] = compounds altering HSF1 focus formation in cells – imaging, Selleck Cancer Library (AID 1347162; in the data active means plate-normalised HSF1 focus index below about 0.46); conditions: human cells, HSF1 nuclear foci imaging, at 10 µM; SSMD: measured here: HSF1 foci SSMD mean; cell count: measured here: cell number; plate-normalised HSF1 focus index: stronger effect = lower value
[14] = at 0.0781 µM, OCI-P5x cells, without rucaparib
[15] = at 0.313 µM, OCI-C5x cells, with rucaparib 10 µM, 100% = cells with rucaparib alone
[16] = at 0.313 µM, OCI-C5x cells, without rucaparib
[17] = at 0.313 µM, OCI-P5x cells, with rucaparib 20 µM, 100% = cells with rucaparib alone
[18] = at 0.313 µM, OCI-P5x cells, without rucaparib
[19] = at 1.25 µM, OCI-C5x cells, with rucaparib 10 µM, 100% = cells with rucaparib alone
[20] = at 1.25 µM, OCI-C5x cells, without rucaparib
[21] = at 1.25 µM, OCI-P5x cells, with rucaparib 20 µM, 100% = cells with rucaparib alone
[22] = at 1.25 µM, OCI-P5x cells, without rucaparib
[23] = at 5 µM, OCI-C5x cells, with rucaparib 10 µM, 100% = cells with rucaparib alone
[24] = at 5 µM, OCI-C5x cells, without rucaparib
[25] = at 5 µM, OCI-P5x cells, with rucaparib 20 µM, 100% = cells with rucaparib alone
[26] = at 5 µM, OCI-P5x cells, without rucaparib
[27] = stronger effect = lower value, cell number ratio, induced over uninduced
[28] = measured here: relative caspase fold change +Dox/-Dox
[29] = measured here: total cells with miR-34 induction, stronger effect = lower value
[30] = measured here: total cells without miR-34 induction
[31] = MELAS cybrid survival, CellTiter-Glo 48 h, stronger effect = higher value
[32] = Rieske KO mouse fibroblast survival, CellTiter-Glo 72 h

C[C@@H](Oc1cc(-c2cnn(C3CCNCC3)c2)cnc1N)c1c(Cl)ccc(F)c1Cl
viability [1, 14]: 98.8% (active) | viability [1, 15]: 118% (inactive) | viability [1, 16]: 124% (inactive) | viability [1, 17]: 101% (inactive) | viability [1, 18]: 94.2% (active) | viability [1, 19]: 117% (inactive) | viability [1, 20]: 116% (inactive) | viability [1, 21]: 72.6% (active) | viability [1, 22]: 79.6% (active) | viability [1, 23]: 10.7% (active) | viability [1, 24]: 91.2% (active) | viability [1, 25]: 6.65% (active) | viability [1, 26]: 13.1% (active)

O=C(O)C1=CO[C@@H](O[C@@H]2O[C@H](CO)[C@@H](O)[C@H](O)[C@H]2O)[C@@H]2C(CO)=CC[C@H]12
outcome [2]: inactive | outcome [3]: inactive | outcome [4]: inactive | outcome [5]: inactive | outcome [6]: inactive | outcome [7]: inactive | outcome [8]: inactive

Nc1nc(N)c2nc(-c3cccc(O)c3)c(-c3cccc(O)c3)nc2n1
outcome [2]: inactive | AC50 [3]: 14.8 µM (active) | AC50 [4]: 6.62 µM (active) | outcome [5]: inactive | outcome [9]: inactive | outcome [7]: inactive | outcome [8]: inactive | fold change [10, 27]: 0.972 (inactive) | fold change [10, 28]: 0.762 | cell count [10, 29]: 7630 | cell count [10, 30]: 7850 | z-score [11, 31]: -0.482 (inactive) | z-score [11, 32]: 0.936

COc1cc2nc(-c3cc(F)ccc3O)nc(N[C@@H]3CNC[C@H]3C(C)(C)O)c2cc1OC
AC50 [2]: 9.34 µM (active) | AC50 [3]: 10.5 µM (active) | AC50 [4]: 9.35 µM (active) | AC50 [5]: 5.25 µM (active) | AC50 [9]: 4.17 µM (active) | AC50 [7]: 8.33 µM (active) | IC50 [8]: 4.17 µM (active)

Cn1c2ccccc2c2c3c(c4c5ccccc5n(CCC#N)c4c21)CNC3=O
parasite load remaining [12]: 110% (inactive) | viability [12]: 92.8% | AC50 [2]: 8.33 µM (active) | outcome [3]: inactive | AC50 [4]: 0.148 µM (active) | AC50 [5]: 13.2 µM (active) | AC50 [9]: 7.42 µM (active) | AC50 [7]: 11.8 µM (active) | fold change [10, 27]: 0.591 (active) | fold change [10, 28]: 1.06 | cell count [10, 29]: 1520 | cell count [10, 30]: 2580

CC(C)c1ccccc1Cc1cc(C(=O)Nc2ccc(S(=O)(=O)c3ccccc3C(C)(C)C)cc2)c(O)c(O)c1O
AC50 [2]: 23.5 µM (active) | AC50 [3]: 23.5 µM (active) | AC50 [4]: 23.5 µM (active) | AC50 [5]: 20.9 µM (active) | AC50 [9]: 23.5 µM (active) | AC50 [6]: 9.35 µM (active) | fold change [10, 27]: 0.928 (inactive) | fold change [10, 28]: 0.84 | cell count [10, 29]: 2090 | cell count [10, 30]: 2260 | SSMD [13]: -1.79 | cell count [13]: 7240 | plate-normalised HSF1 focus index [13]: 0.912 (inactive) | z-score [11, 31]: 2.95 (active) | z-score [11, 32]: -0.101 | viability ([1]; at 0.000305 µM, OCI-C5x cells, with rucaparib 10 µM, 100% = cells with rucaparib alone): 105% (inactive) | viability ([1]; at 0.000305 µM, OCI-C5x cells, without rucaparib): 115% (inactive) | viability ([1]; at 0.000305 µM, OCI-P5x cells, with rucaparib 20 µM, 100% = cells with rucaparib alone): 124% (inactive) | viability ([1]; at 0.000305 µM, OCI-P5x cells, without rucaparib): 124% (inactive) | viability ([1]; at 0.00122 µM, OCI-C5x cells, with rucaparib 10 µM, 100% = cells with rucaparib alone): 103% (inactive) | viability ([1]; at 0.00122 µM, OCI-C5x cells, without rucaparib): 119% (inactive) | viability ([1]; at 0.00122 µM, OCI-P5x cells, with rucaparib 20 µM, 100% = cells with rucaparib alone): 117% (inactive) | viability ([1]; at 0.00122 µM, OCI-P5x cells, without rucaparib): 116% (inactive) | viability ([1]; at 0.00488 µM, OCI-C5x cells, with rucaparib 10 µM, 100% = cells with rucaparib alone): 113% (inactive) | viability ([1]; at 0.00488 µM, OCI-C5x cells, without rucaparib): 116% (inactive) | viability ([1]; at 0.00488 µM, OCI-P5x cells, with rucaparib 20 µM, 100% = cells with rucaparib alone): 117% (inactive) | viability ([1]; at 0.00488 µM, OCI-P5x cells, without rucaparib): 121% (inactive) | viability ([1]; at 0.0195 µM, OCI-C5x cells, with rucaparib 10 µM, 100% = cells with rucaparib alone): 110% (inactive) | viability ([1]; at 0.0195 µM, OCI-C5x cells, without rucaparib): 109% (inactive) | viability ([1]; at 0.0195 µM, OCI-P5x cells, with rucaparib 20 µM, 100% = cells with rucaparib alone): 118% (inactive) | viability ([1]; at 0.0195 µM, OCI-P5x cells, without rucaparib): 114% (inactive) | viability ([1]; at 0.0781 µM, OCI-C5x cells, with rucaparib 10 µM, 100% = cells with rucaparib alone): 110% (inactive) | viability ([1]; at 0.0781 µM, OCI-C5x cells, without rucaparib): 111% (inactive) | viability ([1]; at 0.0781 µM, OCI-P5x cells, with rucaparib 20 µM, 100% = cells with rucaparib alone): 119% (inactive) | viability [1, 14]: 114% (inactive) | viability [1, 15]: 101% (inactive) | viability [1, 16]: 112% (inactive) | viability [1, 17]: 112% (inactive) | viability [1, 18]: 110% (inactive) | viability [1, 19]: 106% (inactive) | viability [1, 20]: 118% (inactive) | viability [1, 21]: 98.8% (active) | viability [1, 22]: 97.4% (active) | viability [1, 23]: 21.8% (active) | viability [1, 24]: 90.4% (active) | viability [1, 25]: 10.9% (active) | viability [1, 26]: 21.5% (active)

COc1cccc(Nc2c(C(N)=O)cnc3c(C)cc(S(=O)(=O)c4cccc(C(=O)N(C)C)c4)cc23)c1
outcome [2]: inactive | outcome [3]: inactive | outcome [4]: inactive | outcome [5]: inactive | outcome [6]: inactive | outcome [7]: inactive | outcome [8]: inactive | fold change [10, 27]: 0.95 (inactive) | fold change [10, 28]: 0.8 | cell count [10, 29]: 9130 | cell count [10, 30]: 9610 | z-score [11, 31]: -0.192 (inactive) | z-score [11, 32]: -1.7

CCN1CCN(c2ccc(Nc3cc(N(C)C(=O)Nc4c(Cl)c(OC)cc(OC)c4Cl)ncn3)cc2)CC1
AC50 [2]: 0.235 µM (active) | AC50 [3]: 23.5 µM (active) | AC50 [4]: 33.2 µM (active) | AC50 [5]: 0.332 µM (active) | AC50 [9]: 0.209 µM (active) | AC50 [7]: 8.33 µM (active)

Cc1c(CCOc2ccc(C(=O)O)cc2)c2cc(Cl)ccc2n1C(c1ccccc1)c1ccccc1
outcome [2]: inactive | outcome [3]: inactive | outcome [4]: inactive | outcome [5]: inactive | outcome [9]: inactive | outcome [6]: inactive | outcome [7]: inactive | outcome [8]: inactive | SSMD [13]: 2.36 | cell count [13]: 6680 | plate-normalised HSF1 focus index [13]: 1.14 (inactive)

CC(C)=CC[C@@H](O)C1=CC(=O)c2c(O)ccc(O)c2C1=O
parasite load remaining [12]: 4.44% (active) | viability [12]: 99.5% | AC50 [2]: 20.9 µM (active) | AC50 [3]: 0.526 µM (active) | AC50 [4]: 2.96 µM (active) | AC50 [5]: 11.8 µM (active) | AC50 [9]: 10.5 µM (active) | AC50 [6]: 2.96 µM (active) | fold change [10, 27]: 1.09 (inactive) and 1.03 (inactive) | fold change [10, 28]: 1.1 and 1.06 | cell count [10, 29]: 2290 and 4460 | cell count [10, 30]: 2110 and 4340 | z-score [11, 31]: -1.24 (inactive) | z-score [11, 32]: 1.65
